What is called AC50 is the concentration at which the activity in the assay is half-maximal.

Some compounds were tested as several samples or in several runs, with calls that do not always agree. Calls of active or inactive are those of the source. The calls were made as follows: active = hit-call score of the fitted dose curve at least 0.9, where 1 is the maximum; inactive = score below 0.9.

The test in a line: ATG_M_19_CIS: Attagene CIS-FACTORIAL HepG2 Assay for M19 Transcription Factor (Internal Marker) (AID 2282939). The settings on record: HepG2 Attagene CIS-FACTORIAL M19 internal marker reporter; actives raise or lower the signal. On the procedure:
ATG_CIS is a cell-based, multiplexed-readout assay that uses HepG2, a human liver cell line, with measurements taken at 24 hours after chemical dosing in a 24-well plate.ATG_M_19_CIS is one of 52 assay component(s) measured or calculated from the ATG_CIS assay. It is designed to make measurements of mRNA induction, a form of inducible reporter, as detected with fluorescence intensity signals by Reverse transcription polymerase chain reaction (RT-PCR) and Capillary electrophoresis technology.Data from the assay component ATG_M_19_CIS was analyzed into 1 assay endpoint. This assay endpoint, ATG_M_19_CIS, was analyzed with bidirectional fitting relative to DMSO as the negative control and baseline of activity. Using a type of inducible reporter, measures of mRNA for gain or loss-of-signal activity can be used to understand the background control at the transcription factor-level as they relate to the gene . Furthermore, this assay endpoint can be referred to as a secondary readout, because this assay has produced multiple assay endpoints where this one serves a background control function. To generalize the intended target to other relatable targets, this assay endpoint is annotated to the background measurement intended target family, where the subfamily is internal marker.
Human liver HepG2 cells are transiently transfected with multiple reporter transcription units (MRTUs) in 6-well plates using FuGene 6 reagent (Roche; 3 ml FuGene/1 mg DNA). The MRTU constructs are regulated by a cis-regulating element (promoter). […] A major difference between the CIS and TRANS system is that in CIS activities of endogenous TFs are measured, whereas the TRANS assay evaluates changes in activities of exogenous, chimeric NR-Gal4 proteins. […] At the end of 24 hour incubation, total RNA was isolated using TriZol reagent (Invitrogen). The isolated RNA is then reverse-transcribed using oligo(dT) primer and Mo-MLV reverse transcriptase (Invitrogen) with DNAse I (Ambion) treatment for 30 min. The one-tenth of the produced cDNA was amplified by PCR using Taq DNA polymerase (Invitrogen) and two reporter sequence-specific primers. The PCR products were fluorescently labeled by primer extension with 6-arboxyfluorescein (6-FAM) 5'-labeled reporter sequence-specific primer (2 min at 95 C, 20 s at 68 C and 10 min at 72 C) and these products were digested with 5U of HpaI (New England Biolabs) for 2h at 37 C. The fragments were purified using Qiaquick PCR columns (Qiagen), analyzed on an ABI 3130xL genetic analyzer (Applied Biosystems) with peak positions identified by using a set of X-rhodamine (ROX)-labeled MapMarker1000 molecular weight standards (BioVentures). The raw capillary electrophoresis data was processed using Attagraph software (Attagene).
Take `Cc1ccc(S(=O)(=O)O)cc1`: the compound was called inactive.

`O=S(=O)(O)c1ccccc1`: the result was inactive.

Turning to `Oc1ccc(Cc2ccccc2O)cc1`, the call was inactive.

On to `CC1CCC(CO)CC1` (stereo not given), for which the result was inactive.

On to `COC(=O)C(F)(F)C(F)(F)C(F)(F)C(F)(F)C(F)(F)F`, for which the result was inactive.

For `C[C@]12CC[C@@H]3c4ccc(O)cc4CC[C@H]3[C@@H]1C[C@@H](O)[C@@H]2O`, the compound was classed as inactive.

As to `CNNCc1ccc(C(=O)NC(C)C)cc1`, the compound was called inactive.

Turning to `O=C(c1ccccc1)c1ccccc1`, the outcome was inactive.

In the case of `Clc1ccc2c(Cl)ccnc2c1`, the compound was called inactive.

In the case of `COc1cccc(O)c1`, the compound was classed as inactive.

Turning to `O=C(O)C(F)(F)OC(F)(F)C(F)(F)OC(F)(F)C(F)(F)OC(F)(F)C(F)(F)C(F)(F)C(F)(F)F`, the compound was called inactive.

As to `CCC(C)c1ccccc1O` (stereo not given), the result was inactive.

Regarding `CCCCCCCCC(C)=O`, the compound was classed as inactive.

With `O=C(NCc1ncc(C(F)(F)F)cc1Cl)c1c(Cl)cccc1Cl`, the call was inactive.

`C=CC(=O)OCCC(F)(F)C(F)(F)C(F)(F)C(F)(F)C(F)(F)C(F)(F)C(F)(F)C(F)(F)F`: the call was inactive.

As for `O=P(O)(O)CCC(F)(F)C(F)(F)C(F)(F)C(F)(F)C(F)(F)C(F)(F)C(F)(F)C(F)(F)F`, the compound was classed as inactive.

Consider `O=C(Nc1ccc(Cl)c(Cl)c1)c1cc(Cl)cc(Cl)c1O`, for which the call was inactive.

As to `O=C(CC(=O)C(F)(F)C(F)(F)C(F)(F)F)c1cccs1`, the result was inactive.

As for `N=C(N)c1ccc(OCCCCCOc2ccc(C(=N)N)cc2)cc1`, the call was inactive.

For the compound `CCOC=O`, the compound was called inactive.

Regarding `CC(C)(c1ccc(Oc2ccc(N)cc2)cc1)c1ccc(Oc2ccc(N)cc2)cc1`, the call was inactive.

As for `COC(=O)C(F)(F)C(F)(F)C(F)(F)F`, the outcome was inactive.

As to `Oc1c(Cl)ccc(Cl)c1Cl`, the compound was called inactive.

Turning to `CN(C)c1ccc(C(=C2C=CC(=[N+](C)C)C=C2)c2ccccc2)cc1`, the call was inactive.

Take `Cc1cc(C(C)(C)C)c(O)c(C(C)(C)C)c1`: the AC50 is 97.1 µM (active) and the compound was called inactive.

Consider `FC(F)=C(F)C(F)(F)C(F)(F)C(F)(F)C(F)F`, for which the result was inactive.

Regarding `CCCCCCCCCC=CCC1CC(=O)OC1=O` (stereo not given), the outcome was inactive.

Turning to `C=CC(C)(CCC=C(C)C)OC(C)=O` (stereo not given), the outcome was inactive.

Turning to `COc1ccccc1NC(=O)c1cc2ccccc2cc1O`, the compound was classed as inactive.

Take `COc1cc([N+](=O)[O-])ccc1N`: the compound was called inactive.

As for `c1cc[nH]c1`, the call was inactive.

Consider `CCCCCCCCCCCCCCC`, for which the call was inactive.

In the case of `C[C@]12CC[C@@H]3c4ccc(O)cc4CC[C@H]3[C@@H]1CC[C@@H]2OC(=O)CCC1CCCC1`, the result was inactive.

Take `CCN(CC)CC`: the outcome was inactive.

As for `Cc1cncc(C)c1`, the result was inactive.

In the case of `CC1=NN(c2ccccc2)C(=O)C1`, the outcome was inactive.

`NCCN`: the call was inactive.

Regarding `CCOC(OCC)C(=O)c1ccccc1`, the outcome was inactive.

With `FC(OC(F)(F)C(F)(F)C(F)(F)F)C(F)(F)F` (stereo not given), the compound was called inactive.

(Values after PubChem BioAssay (EPA / NIEHS).)
